Among all 310,000 compounds or so, about 1,200 (0.39%) were called active. Not all results are given here. Results with a measured potency or affinity are listed apart. A number with no mark means an inactive call. The rule behind the calls is not given here.
Biological target: Large T antigen (Simian virus 40) (UniProt P03070)
Test: TAg ATPase/helicase activity blockers – biochemical (AID 1903)
Settings: SV40 large T antigen ATPase/helicase inhibition assay; at 20 µM; hits give high values

Large T antigen (Simian virus 40), sequence (P03070 whole entry, looked up): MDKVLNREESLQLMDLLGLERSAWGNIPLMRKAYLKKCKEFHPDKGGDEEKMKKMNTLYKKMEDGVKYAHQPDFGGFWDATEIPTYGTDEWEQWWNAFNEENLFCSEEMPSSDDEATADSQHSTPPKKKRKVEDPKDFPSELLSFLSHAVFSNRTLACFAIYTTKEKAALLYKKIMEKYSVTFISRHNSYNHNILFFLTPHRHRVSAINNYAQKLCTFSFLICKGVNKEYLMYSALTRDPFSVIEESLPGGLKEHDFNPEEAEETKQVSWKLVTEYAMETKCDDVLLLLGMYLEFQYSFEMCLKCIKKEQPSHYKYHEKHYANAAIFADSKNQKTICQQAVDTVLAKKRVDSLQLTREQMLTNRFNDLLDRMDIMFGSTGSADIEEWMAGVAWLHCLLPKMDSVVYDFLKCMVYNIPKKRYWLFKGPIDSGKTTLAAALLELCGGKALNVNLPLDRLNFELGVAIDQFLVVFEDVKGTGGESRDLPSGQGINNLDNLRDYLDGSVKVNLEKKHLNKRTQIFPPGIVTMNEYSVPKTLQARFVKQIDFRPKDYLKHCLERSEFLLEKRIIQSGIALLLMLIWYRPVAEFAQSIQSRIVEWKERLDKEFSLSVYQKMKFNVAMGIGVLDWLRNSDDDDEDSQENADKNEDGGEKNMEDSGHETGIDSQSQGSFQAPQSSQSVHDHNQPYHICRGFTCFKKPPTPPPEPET

Point of comparison: `O=C(Cc1n[nH]c(=O)[nH]c1=O)N/N=C/c1cccc(O)c1`, inhibition 9.95%. Against it:
- Cc1cccc2cc3c(nc12)SC(=NCC1CCCO1)N(Cc1ccco1)C3 (centres undefined) — higher, 26%
- COCCN=C1Sc2nc3ccc(C)cc3cc2CN1Cc1ccco1 — higher, 19.9%
- Cc1cccc(Nc2nc(-c3ccc(O)c(O)c3)cs2)n1 — higher, 30.3%
- c1ccc(-c2csc(Nc3ccccn3)n2)cc1 — lower, 9.23%
- c1ccc(-c2csc(Nc3ncccn3)n2)cc1 — lower, 0.05%
- Cc1ccc(Nc2nc(-c3ccc(F)cc3)cs2)nc1 — lower, 9.89%
- Oc1ccc(-c2csc(Nc3ncccn3)n2)cc1 — lower, 6.13%
- Oc1ccc(-c2csc(Nc3ccccn3)n2)cc1 — higher, 22.2%
- Cc1csc(Nc2cccc3ccccc23)n1 — higher, 11.9%
- Cc1ccnc(Nc2nc(-c3ccc(O)c(O)c3)cs2)c1 — higher, 32.9%
- Cc1c(/C(Cc2ccccc2)=N/O)c2ccccc2n1C — higher, 15.5%
- COc1ccccc1N(Cc1ccccc1)S(=O)(=O)c1cccc(C(=O)Nc2cc(C)ccn2)c1 — higher, 11.2%
- O=C(Nc1ccc2c3c(cccc13)CC2)c1ccc(Br)o1 — lower, -1.82%
- O=C(COC(=O)c1cc(S(=O)(=O)N2CCOCC2)ccc1Cl)Nc1ccc2c(c1)OCO2 — lower, -0.55%
- O=C(Cn1nnc2ccccc21)NC1CCCCC1 — lower, 7.66%
- CC(C(N)=O)N1c2cccc3cccc(c23)S1(=O)=O (centres undefined) — lower, 5.84%
- Cc1cc(C)c(OCC(=O)Nc2ccccn2)c([N+](=O)[O-])c1 — lower, 4.36%
- COCCCNC(=O)c1ccc2c(=O)n(Cc3ccc(OC)cc3)c(=O)[nH]c2c1 — higher, 17.4%
- COc1ccc(CCNC(=O)CNC(=O)Cn2cnc3sc(C)c(C)c3c2=O)cc1OC — lower, -8.68%
- COc1ccc(Nc2c(C)cccc2C)cc1 — lower, -1.03%
- COc1ccc(Nc2ccc(Nc3ccc(OC)cc3)nn2)cc1 — higher, 10.9%
- O=C(O)CC1c2ccccc2CCN1S(=O)(=O)c1ccccc1 (centres undefined) — higher, 16.2%
- CCOCCc1nnc(NC(=O)Cc2ccc(Br)cc2)s1 — lower, 4.12%
- Cc1ccc(Oc2nc3ccccc3n3c(C)nnc23)c(C)c1 — lower, 1.35%
- CCN(CC(=O)NC(=O)NC1CCCC1)Cc1ccccc1 — higher, 14.2%
- c1ccc(-c2nc3cnccn3c2Nc2ccc3c(c2)OCCO3)cc1 — lower, 9.23%
- c1cn2c(Nc3ccc4c(c3)OCCO4)c(-c3ccc(N4CCOCC4)cc3)nc2cn1 — higher, 29.1%
- Cc1ccc(-c2nc3cnccn3c2Nc2ccc3c(c2)OCO3)cc1 — higher, 25.3%
- Clc1ccc(-c2nc3cnccn3c2NC2CCCC2)cc1 — lower, 8.26%
- COc1cc(-c2nc3cnccn3c2Nc2ccc(C(C)C)cc2)ccc1O — lower, 9.43%
- COc1cc(-c2nc3cnccn3c2Nc2ccc(C)cc2)ccc1O — higher, 37%
- COc1ccc(-c2nc3cnccn3c2Nc2ccc3c(c2)OCO3)cc1 — higher, 21.4%
- Fc1ccc(-c2nc3cnccn3c2NC2CCCC2)cc1 — lower, 3.13%
- CC(=O)c1c(C)[nH]c(C(=O)OCc2c(F)cccc2Cl)c1C — higher, 20.8%
- CN(C)C(=O)c1cn(-c2ccccc2)nc1-c1cc2ccccc2o1 — lower, 0.09%
- CCCC1CCC(c2ccc(/C(N)=N/O)cc2)CC1 (centres undefined) — lower, 4.39%
- CC(=O)NC(N1CCCCC1)C(F)(F)C(F)(F)C(F)(F)C(F)F (centres undefined) — lower, -2.22%
- Cc1c(Cl)cccc1NC(=S)N(CCCN1CCOCC1)Cc1cccs1 — lower, 3.79%
- Oc1ccc(-c2nc3ncccn3c2Nc2ccc3c(c2)OCCO3)cc1 — higher, 13.3%
- Clc1ccc(-c2nc3ncccn3c2Nc2ccc3c(c2)OCO3)cc1 — lower, 7.55%
- CC(C)OC(=O)/C(=C/c1ccc2c(c1)c1ccccc1n2C)NC(=O)c1ccccc1 — lower, 3.18%
- COc1ccc2c(c1)-c1nc(/N=C/c3c(O)ccc4ccccc34)sc1CC2 — higher, 23.1%
- COc1ccc2c(c1)-c1nc(/N=C/c3ccc(O)cc3)sc1CC2 — higher, 15.8%
- Cn1nc(-c2ccccc2)cc1NC(=O)C1CCCCC1 — lower, 5.74%
- Cc1ccc(C(=O)c2cc(C)sc2N)cc1 — higher, 19.1%
- Nc1ccc(C(=O)c2cccs2)cc1 — lower, 6.86%
- CCSC1=NSC2=NC(=O)/C(=C\c3coc4ccccc4c3=O)C(=N)N12 — higher, 28.2%
- CSC1=NSC2=NC(=O)/C(=C/c3coc4ccccc4c3=O)C(=N)N12 — higher, 12.2%
- N=C1/C(=C/c2coc3ccccc3c2=O)C(=O)N=C2SC(c3ccco3)=NN12 — higher, 51.6%
- N=C1/C(=C\c2coc3ccccc3c2=O)C(=O)N=C2SC=CN12 — higher, 34.7%
- CC(C)CSC1=NSC2=NC(=O)/C(=C\c3coc4ccccc4c3=O)C(=N)N12 — higher, 13.7%
- CSC1=NSC2=NC(=O)/C(=C/c3coc4ccc(O)cc4c3=O)C(=N)N12 — higher, 17.7%
- COc1ccccc1N1CCN(C(=O)c2oc3ccc(F)cc3c2C)CC1 — lower, -1.49%
- O=C(CC(Sc1ccc(Br)cc1)C(=O)O)c1ccc(F)cc1 (centres undefined) — lower, 7.72%
- Cc1ccc(SC(CC(=O)c2ccc(C)cc2)C(=O)O)cc1 (centres undefined) — higher, 19.4%
- CN1C(=O)C2C(c3ccc(N(C)C)cc3)NN(Cc3ccccc3)C2C1=O (centres undefined) — higher, 19.9%
- COc1ccc(C2=NN(Cc3ccccc3)C3C(=O)NC(=O)C23)cc1 (centres undefined) — lower, 4.68%
- CCOC(=O)N1CCN(c2cc(=O)n(-c3ccc(OC)cc3)c(=O)[nH]2)CC1 — lower, -2.27%
- Cc1ccccc1CNC(=O)Cn1ccc2cc(S(=O)(=O)N3CCCCCC3)ccc21 — lower, 5.82%
- O=C(COC(=O)c1ccc(CO)cc1)Nc1ccc(OC(F)F)cc1 — lower, -2.98%
- Cc1nnc(NC(=O)CCS(=O)(=O)c2ccccc2)s1 — higher, 19.4%
- Nc1ccc2c(c1)nc(Cc1ccccc1)n2CCO — higher, 32.4%
- Cn1c(CO)nc2cc(N)ccc21 — higher, 24.9%

Reference: PubChem BioAssay AID1903 (Southern Research Specialized Biocontainment Screening …, 2009)
